# Experimental data taken from publication PMC7862700, “An all-to-all approach to the identification of sequence-specific readers for epigenetic DNA modifications on cytosine”.
# What was measured:
# Assay in all cases: DAPPL (digital affinity profiling via proximity ligation, sequencing); 10 mM Tris-HCl pH 7.5, 50 mM NaCl, 1 mM DTT, 4% glycerol, room temperature, 30 min; GST-TFs on glutathione beads, 16-mer random dsDNA library, 0.1% formaldehyde crosslink after washing; high values mean tight binding
# FLI1 = target: T1, FLI1 (Homo sapiens, UniProt Q01543 1-452); conditions: protein: recombinant; tags: N-terminal GST; dsDNA, one strand shown
# T1 sequence: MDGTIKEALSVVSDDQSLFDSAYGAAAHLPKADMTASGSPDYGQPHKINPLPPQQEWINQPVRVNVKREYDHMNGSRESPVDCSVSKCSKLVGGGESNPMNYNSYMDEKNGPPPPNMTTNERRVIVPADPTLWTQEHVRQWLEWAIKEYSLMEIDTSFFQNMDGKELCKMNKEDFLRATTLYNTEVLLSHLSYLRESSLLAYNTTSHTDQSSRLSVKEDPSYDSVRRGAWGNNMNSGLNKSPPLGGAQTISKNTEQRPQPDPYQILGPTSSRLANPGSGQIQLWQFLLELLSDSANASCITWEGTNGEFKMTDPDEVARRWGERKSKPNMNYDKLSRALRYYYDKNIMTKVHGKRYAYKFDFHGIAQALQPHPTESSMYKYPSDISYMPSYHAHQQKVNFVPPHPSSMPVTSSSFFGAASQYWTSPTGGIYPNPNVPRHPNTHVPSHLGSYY
# Outline: (§1)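 GST fusions of human transcription factors were expressed in yeast and captured with glutathione beads. Once given DNA barcodes and pooled alongside a tag-only sample, they were incubated for 30 min at room temperature with 200 nmole of a random double-stranded 16-mer DNA library in Tris/NaCl/DTT/glycerol buffer, then washed, crosslinked (0.1% formaldehyde), proximity-ligated, PCR-amplified and sequenced on an Illumina NextSeq500. The binding signal of each hexamer is its read frequency for a factor divided by its frequency for the tag-only sample.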
# ELK1 = target: T2, ELK1 (Homo sapiens, UniProt P19419 1-428); conditions: protein: recombinant; tags: N-terminal GST; dsDNA, one strand shown
# T2 sequence: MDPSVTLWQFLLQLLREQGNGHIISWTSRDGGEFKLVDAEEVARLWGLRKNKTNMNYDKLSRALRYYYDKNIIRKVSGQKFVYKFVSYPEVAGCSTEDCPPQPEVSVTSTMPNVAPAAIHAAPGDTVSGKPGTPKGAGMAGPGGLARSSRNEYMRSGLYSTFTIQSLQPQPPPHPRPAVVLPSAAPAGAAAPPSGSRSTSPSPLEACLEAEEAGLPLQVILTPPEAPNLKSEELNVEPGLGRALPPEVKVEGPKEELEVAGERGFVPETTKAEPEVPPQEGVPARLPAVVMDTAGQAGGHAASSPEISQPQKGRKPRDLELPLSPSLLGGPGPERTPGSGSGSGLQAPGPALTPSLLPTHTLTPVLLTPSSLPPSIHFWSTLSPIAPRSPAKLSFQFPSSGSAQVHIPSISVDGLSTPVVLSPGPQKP
# Outline: as §1
# GABPA = target: T3, GABPA (Homo sapiens, UniProt Q06546 1-454); conditions: protein: recombinant; tags: N-terminal GST; dsDNA, one strand shown
# T3 sequence: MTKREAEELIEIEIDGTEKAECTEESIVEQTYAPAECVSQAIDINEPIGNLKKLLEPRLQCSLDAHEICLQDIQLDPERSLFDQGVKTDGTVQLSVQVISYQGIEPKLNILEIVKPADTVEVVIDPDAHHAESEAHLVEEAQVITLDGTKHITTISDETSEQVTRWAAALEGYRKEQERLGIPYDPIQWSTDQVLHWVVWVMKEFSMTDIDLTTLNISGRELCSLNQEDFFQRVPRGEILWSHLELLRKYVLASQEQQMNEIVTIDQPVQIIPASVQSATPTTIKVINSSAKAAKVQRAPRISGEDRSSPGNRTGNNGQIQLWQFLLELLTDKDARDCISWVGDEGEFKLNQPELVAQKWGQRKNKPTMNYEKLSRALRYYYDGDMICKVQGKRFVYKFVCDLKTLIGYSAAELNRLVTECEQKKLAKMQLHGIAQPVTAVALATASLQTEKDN
# Outline: as §1
# ERG = target: T4, ERG (Homo sapiens, UniProt P11308 1-479); conditions: protein: recombinant; tags: N-terminal GST; dsDNA, one strand shown
# T4 sequence: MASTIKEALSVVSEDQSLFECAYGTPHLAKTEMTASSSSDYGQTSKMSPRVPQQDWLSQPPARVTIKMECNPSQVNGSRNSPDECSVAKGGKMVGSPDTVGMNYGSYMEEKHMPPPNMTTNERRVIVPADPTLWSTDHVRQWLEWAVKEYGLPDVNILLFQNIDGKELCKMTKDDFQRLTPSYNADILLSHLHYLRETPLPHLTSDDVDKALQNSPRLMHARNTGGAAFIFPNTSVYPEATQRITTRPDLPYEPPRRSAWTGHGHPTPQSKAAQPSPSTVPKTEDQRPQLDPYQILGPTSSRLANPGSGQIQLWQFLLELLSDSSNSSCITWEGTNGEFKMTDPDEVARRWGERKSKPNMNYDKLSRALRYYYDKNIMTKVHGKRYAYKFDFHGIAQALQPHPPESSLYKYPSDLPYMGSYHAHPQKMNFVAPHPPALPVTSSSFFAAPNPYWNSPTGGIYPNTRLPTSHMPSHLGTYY
# Outline: as §1
# ELF1 = ELF1 (Homo sapiens, UniProt P32519 1-619); conditions: protein: recombinant; tags: N-terminal GST; dsDNA, one strand shown
# Outline: as §1
# EHF = target: T5, EHF (Homo sapiens, UniProt Q9NZC4 1-300); conditions: protein: recombinant; tags: N-terminal GST; dsDNA, one strand shown
# T5 sequence: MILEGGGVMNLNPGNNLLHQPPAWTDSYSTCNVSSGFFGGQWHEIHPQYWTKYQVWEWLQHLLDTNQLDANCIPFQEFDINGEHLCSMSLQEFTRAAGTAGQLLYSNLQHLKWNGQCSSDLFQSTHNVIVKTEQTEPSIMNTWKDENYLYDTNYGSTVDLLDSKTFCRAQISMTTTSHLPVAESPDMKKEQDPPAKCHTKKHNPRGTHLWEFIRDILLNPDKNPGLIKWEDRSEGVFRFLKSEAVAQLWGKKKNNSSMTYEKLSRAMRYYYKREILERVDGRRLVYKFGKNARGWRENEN
# Outline: as §1
# SPI1 = SPI1 (Homo sapiens, UniProt P17947 1-270); conditions: protein: recombinant; tags: N-terminal GST; dsDNA, one strand shown
# Outline: as §1
# SPIB = SPIB (Homo sapiens, UniProt Q01892 1-262); conditions: protein: recombinant; tags: N-terminal GST; dsDNA, one strand shown
# Outline: as §1
# ELK3 = target: T6, ELK3 (Homo sapiens, UniProt P41970 1-407); conditions: protein: recombinant; tags: N-terminal GST; dsDNA, one strand shown
# T6 sequence: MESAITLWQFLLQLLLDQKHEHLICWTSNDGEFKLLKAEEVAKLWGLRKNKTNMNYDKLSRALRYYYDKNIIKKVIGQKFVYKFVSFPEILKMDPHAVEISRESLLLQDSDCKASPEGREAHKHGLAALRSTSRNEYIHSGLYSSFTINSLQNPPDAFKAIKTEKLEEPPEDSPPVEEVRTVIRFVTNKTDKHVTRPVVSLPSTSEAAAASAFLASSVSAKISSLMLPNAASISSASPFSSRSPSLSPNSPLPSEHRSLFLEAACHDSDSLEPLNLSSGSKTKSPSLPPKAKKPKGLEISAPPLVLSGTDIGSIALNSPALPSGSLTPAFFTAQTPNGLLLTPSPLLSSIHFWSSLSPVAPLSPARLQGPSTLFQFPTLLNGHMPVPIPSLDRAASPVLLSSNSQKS
# Outline: as §1
# FEV = target: T7, FEV (Homo sapiens, UniProt Q99581 1-238); conditions: protein: recombinant; tags: N-terminal GST; dsDNA, one strand shown
# T7 sequence: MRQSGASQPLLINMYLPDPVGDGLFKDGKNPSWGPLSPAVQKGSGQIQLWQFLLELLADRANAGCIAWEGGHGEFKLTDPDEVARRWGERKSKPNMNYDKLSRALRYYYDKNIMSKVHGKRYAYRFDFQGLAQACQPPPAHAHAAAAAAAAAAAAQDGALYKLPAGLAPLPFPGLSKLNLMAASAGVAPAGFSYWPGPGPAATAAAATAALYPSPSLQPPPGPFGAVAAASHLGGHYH
# Outline: as §1
# ETV5 = ETV5 (Homo sapiens, UniProt P41161 1-510); conditions: protein: recombinant; tags: N-terminal GST; dsDNA, one strand shown
# Outline: as §1
# HSF1 = HSF1 (Homo sapiens, UniProt Q00613 1-529); conditions: protein: recombinant; tags: N-terminal GST; chain copies: 3; dsDNA, one strand shown
# Outline: as §1
# SPIC = target: T8, SPIC (Homo sapiens, UniProt Q8N5J4 1-248); conditions: protein: recombinant; tags: N-terminal GST; dsDNA, one strand shown
# T8 sequence: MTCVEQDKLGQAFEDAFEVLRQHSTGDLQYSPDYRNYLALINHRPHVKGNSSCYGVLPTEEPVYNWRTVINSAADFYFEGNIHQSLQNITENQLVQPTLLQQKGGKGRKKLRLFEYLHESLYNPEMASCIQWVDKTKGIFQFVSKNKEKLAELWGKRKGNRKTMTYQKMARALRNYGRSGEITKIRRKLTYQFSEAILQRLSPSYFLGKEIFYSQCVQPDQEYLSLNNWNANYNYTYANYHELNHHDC
# Outline: as §1
# ELF4 = ELF4 (Homo sapiens, UniProt Q99607 1-663); conditions: protein: recombinant; tags: N-terminal GST; dsDNA, one strand shown
# Outline: as §1
# ELK4 = target: T9, ELK4 (Homo sapiens, UniProt P28324-2 1-405); conditions: protein: recombinant; tags: N-terminal GST; dsDNA, one strand shown
# T9 sequence: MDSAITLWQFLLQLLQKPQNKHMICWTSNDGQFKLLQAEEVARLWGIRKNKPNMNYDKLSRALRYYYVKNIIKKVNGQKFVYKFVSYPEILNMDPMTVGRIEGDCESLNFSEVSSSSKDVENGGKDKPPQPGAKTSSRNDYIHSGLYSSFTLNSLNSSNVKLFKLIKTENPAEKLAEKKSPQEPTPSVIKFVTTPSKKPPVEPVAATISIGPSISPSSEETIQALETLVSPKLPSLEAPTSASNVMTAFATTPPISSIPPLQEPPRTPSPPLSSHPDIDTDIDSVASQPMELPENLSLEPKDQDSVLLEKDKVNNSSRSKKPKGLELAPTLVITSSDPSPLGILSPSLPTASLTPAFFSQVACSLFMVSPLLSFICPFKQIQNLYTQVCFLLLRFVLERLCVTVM
# Outline: as §1
# ETV2 = target: T10, ETV2 (Homo sapiens, UniProt O00321 1-342); conditions: protein: recombinant; tags: N-terminal GST; dsDNA, one strand shown
# T10 sequence: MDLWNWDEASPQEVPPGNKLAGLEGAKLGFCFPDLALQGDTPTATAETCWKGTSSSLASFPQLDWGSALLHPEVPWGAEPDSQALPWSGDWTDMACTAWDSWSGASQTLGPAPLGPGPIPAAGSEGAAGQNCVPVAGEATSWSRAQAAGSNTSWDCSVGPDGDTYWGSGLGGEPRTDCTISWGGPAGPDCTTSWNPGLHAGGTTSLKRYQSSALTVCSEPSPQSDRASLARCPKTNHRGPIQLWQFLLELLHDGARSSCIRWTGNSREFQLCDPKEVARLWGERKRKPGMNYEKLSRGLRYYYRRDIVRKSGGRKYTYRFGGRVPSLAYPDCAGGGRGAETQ
# Outline: as §1
# ELF3 = target: T11, ELF3 (Homo sapiens, UniProt P78545 1-371); conditions: protein: recombinant; tags: N-terminal GST; dsDNA, one strand shown
# T11 sequence: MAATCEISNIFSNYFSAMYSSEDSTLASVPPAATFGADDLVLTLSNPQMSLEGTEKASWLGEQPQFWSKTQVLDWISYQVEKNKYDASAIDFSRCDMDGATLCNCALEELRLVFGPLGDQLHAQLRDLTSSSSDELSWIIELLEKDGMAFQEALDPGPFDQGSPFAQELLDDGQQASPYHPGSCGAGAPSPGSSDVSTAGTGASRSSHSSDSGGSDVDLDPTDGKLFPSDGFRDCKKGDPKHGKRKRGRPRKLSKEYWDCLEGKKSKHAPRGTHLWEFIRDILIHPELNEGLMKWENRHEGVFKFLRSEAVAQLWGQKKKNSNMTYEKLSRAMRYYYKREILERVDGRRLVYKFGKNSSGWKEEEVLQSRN
# Outline: as §1
# CRX = CRX (Homo sapiens, UniProt O43186 1-299); conditions: protein: recombinant; tags: N-terminal GST; dsDNA, one strand shown
# Outline: as §1
# ETV1 = ETV1 (Homo sapiens, UniProt P50549 1-477); conditions: protein: recombinant; tags: N-terminal GST; dsDNA, one strand shown
# Outline: as §1
# Sequence of HSF1 (Q00613 whole entry): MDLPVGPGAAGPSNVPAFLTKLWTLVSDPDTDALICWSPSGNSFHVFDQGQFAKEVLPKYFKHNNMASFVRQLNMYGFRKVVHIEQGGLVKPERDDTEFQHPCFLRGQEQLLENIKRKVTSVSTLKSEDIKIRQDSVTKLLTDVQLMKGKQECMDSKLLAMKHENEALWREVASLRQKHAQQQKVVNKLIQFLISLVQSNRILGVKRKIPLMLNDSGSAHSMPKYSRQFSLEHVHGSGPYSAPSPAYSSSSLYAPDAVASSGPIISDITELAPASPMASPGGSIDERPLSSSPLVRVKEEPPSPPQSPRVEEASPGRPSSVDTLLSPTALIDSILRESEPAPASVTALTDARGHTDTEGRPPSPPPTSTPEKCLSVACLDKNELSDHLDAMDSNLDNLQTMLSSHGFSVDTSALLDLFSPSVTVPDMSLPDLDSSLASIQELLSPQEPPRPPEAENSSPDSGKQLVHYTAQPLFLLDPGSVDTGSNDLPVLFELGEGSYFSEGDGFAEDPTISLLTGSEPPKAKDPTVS
# Sequence of ELF4 (Q99607 whole entry): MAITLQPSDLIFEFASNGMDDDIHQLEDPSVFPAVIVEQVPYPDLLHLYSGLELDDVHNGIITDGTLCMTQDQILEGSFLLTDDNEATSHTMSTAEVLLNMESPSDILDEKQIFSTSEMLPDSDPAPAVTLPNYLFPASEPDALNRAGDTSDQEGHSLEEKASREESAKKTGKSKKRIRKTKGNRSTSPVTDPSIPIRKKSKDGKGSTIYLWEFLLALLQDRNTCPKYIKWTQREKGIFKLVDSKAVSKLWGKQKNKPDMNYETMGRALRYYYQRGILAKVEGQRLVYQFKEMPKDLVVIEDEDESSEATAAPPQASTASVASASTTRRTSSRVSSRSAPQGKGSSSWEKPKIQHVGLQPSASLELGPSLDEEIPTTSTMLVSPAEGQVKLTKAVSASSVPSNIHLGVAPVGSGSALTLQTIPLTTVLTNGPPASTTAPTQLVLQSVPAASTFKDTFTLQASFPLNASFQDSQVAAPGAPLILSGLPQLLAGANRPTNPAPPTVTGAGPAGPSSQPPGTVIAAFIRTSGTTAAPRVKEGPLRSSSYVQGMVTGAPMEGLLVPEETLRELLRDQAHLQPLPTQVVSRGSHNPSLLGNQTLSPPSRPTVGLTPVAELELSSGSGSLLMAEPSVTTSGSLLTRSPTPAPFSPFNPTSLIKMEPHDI
# Sequence of ELF1 (P32519 whole entry): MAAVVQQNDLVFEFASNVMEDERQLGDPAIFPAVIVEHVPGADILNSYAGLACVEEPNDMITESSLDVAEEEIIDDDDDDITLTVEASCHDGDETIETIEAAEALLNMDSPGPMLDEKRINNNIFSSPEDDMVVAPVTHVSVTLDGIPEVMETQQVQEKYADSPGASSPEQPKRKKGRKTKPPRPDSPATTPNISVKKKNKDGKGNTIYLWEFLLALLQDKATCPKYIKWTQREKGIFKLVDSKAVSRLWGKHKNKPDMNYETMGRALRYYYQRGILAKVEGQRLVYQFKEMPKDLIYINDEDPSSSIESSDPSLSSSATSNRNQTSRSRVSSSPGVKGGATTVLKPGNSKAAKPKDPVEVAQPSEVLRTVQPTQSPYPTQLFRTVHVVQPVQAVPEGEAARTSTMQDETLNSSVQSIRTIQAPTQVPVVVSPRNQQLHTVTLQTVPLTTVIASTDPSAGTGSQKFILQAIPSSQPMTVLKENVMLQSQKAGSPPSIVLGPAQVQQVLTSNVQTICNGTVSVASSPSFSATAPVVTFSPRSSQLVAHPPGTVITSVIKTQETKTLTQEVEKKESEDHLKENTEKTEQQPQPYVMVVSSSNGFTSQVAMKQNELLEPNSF
# Sequence of ETV5 (P41161 whole entry): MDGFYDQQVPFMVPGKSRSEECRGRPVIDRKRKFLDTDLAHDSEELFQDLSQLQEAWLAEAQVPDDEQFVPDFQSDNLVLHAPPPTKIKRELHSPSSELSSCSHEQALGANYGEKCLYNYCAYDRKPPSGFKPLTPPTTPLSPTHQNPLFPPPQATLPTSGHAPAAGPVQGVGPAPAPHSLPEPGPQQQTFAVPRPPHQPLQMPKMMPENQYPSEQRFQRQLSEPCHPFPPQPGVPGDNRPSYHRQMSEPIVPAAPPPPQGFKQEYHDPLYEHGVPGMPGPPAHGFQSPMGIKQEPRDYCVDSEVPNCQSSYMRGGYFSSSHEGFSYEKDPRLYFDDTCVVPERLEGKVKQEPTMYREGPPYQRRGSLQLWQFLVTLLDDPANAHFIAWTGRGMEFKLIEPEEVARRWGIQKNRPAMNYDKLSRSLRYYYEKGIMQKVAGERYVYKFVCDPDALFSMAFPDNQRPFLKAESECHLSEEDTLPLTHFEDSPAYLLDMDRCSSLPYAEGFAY
# Sequence of CRX (O43186 whole entry): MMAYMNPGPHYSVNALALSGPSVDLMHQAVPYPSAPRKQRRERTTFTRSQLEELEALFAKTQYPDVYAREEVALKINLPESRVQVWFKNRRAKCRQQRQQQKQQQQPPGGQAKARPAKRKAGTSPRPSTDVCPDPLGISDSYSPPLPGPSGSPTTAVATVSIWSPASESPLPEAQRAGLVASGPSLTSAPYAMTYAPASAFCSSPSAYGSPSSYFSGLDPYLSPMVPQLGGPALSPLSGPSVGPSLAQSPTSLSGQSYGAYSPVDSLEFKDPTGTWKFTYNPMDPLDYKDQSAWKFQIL
# Sequence of ETV1 (P50549 whole entry): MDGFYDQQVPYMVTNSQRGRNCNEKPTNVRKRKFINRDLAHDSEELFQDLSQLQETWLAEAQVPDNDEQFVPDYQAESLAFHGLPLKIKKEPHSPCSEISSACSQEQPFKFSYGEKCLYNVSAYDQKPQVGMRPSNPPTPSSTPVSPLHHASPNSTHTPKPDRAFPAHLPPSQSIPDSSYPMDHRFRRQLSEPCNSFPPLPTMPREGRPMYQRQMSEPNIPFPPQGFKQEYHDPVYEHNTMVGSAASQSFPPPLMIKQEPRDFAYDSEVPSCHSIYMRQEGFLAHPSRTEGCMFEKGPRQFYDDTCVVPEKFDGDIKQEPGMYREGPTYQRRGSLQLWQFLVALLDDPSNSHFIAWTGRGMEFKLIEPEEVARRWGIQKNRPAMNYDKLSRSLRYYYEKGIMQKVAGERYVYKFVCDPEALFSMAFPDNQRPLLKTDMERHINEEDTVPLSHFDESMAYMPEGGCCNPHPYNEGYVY
# Sequence of SPIB (Q01892 whole entry): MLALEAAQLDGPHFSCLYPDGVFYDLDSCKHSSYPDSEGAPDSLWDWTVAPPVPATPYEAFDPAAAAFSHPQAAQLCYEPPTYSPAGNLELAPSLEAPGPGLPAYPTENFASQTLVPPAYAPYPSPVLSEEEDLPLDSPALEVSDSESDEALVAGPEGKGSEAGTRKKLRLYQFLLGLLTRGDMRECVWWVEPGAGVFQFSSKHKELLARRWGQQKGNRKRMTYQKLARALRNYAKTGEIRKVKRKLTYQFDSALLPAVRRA
sequence,measurement,setting,value
CTCCTC,binding signal,FLI1,"1.36 fold enrichment (6-mer frequency, TF over GST control)"
same,binding signal,ELK1,"1.38 fold enrichment (6-mer frequency, TF over GST control)"
same,binding signal,GABPA,"1.39 fold enrichment (6-mer frequency, TF over GST control)"
same,binding signal,ERG,"1.26 fold enrichment (6-mer frequency, TF over GST control)"
same,binding signal,ELF1,"1.32 fold enrichment (6-mer frequency, TF over GST control)"
same,binding signal,EHF,"1.54 fold enrichment (6-mer frequency, TF over GST control)"
same,binding signal,SPI1,"1.39 fold enrichment (6-mer frequency, TF over GST control)"
same,binding signal,SPIB,"1.4 fold enrichment (6-mer frequency, TF over GST control)"
same,binding signal,ELK3,"1.31 fold enrichment (6-mer frequency, TF over GST control)"
same,binding signal,FEV,"1.37 fold enrichment (6-mer frequency, TF over GST control)"
same,binding signal,ETV5,"1.23 fold enrichment (6-mer frequency, TF over GST control)"
same,binding signal,HSF1,"1.16 fold enrichment (6-mer frequency, TF over GST control)"
same,binding signal,SPIC,"1.3 fold enrichment (6-mer frequency, TF over GST control)"
same,binding signal,ELF4,"1.47 fold enrichment (6-mer frequency, TF over GST control)"
same,binding signal,ELK4,"1.41 fold enrichment (6-mer frequency, TF over GST control)"
same,binding signal,ETV2,"1.39 fold enrichment (6-mer frequency, TF over GST control)"
same,binding signal,ELF3,"1.3 fold enrichment (6-mer frequency, TF over GST control)"
same,binding signal,CRX,"1.08 fold enrichment (6-mer frequency, TF over GST control)"
same,binding signal,ETV1,"1.39 fold enrichment (6-mer frequency, TF over GST control)"
